These results are taken from PubChem BioAssay.

Molecules are shown by their SMILES. The source made the active and inactive calls.

Test [1] in a line: small molecules captured by biotinylated probe aFSTL3 – biochemical, small-molecule microarray, fluorescence 635/667, stem cell growth factor project, primary screen (AID 1064).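 Note: measures binding of the biotinylated anti-FSTL3 antibody to printed compounds.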 To be noted: higher = more signal.
The nature of test [2]: binders from COS7 lysate, DM2A8 probe, primary screen, torsin A project, cell lysate, small-molecule microarray, fluorescence 635/667 (AID 1065). To be noted: higher = more signal, COS7 lysate expressing mutant human TOR1A.
A short description of test [3]: small molecules captured by biotinylated probe aFGF2 – biochemical, small-molecule microarray, fluorescence 635/667, stem cell growth factor project, primary screen (AID 1067).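 Note: measures binding of biotinylated aFGF2 protein to printed compounds on slides; z-score merges feature fluorescence and signal-to-noise across triplicate slides.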 To be noted: higher = more signal.
Test [4] can be described thus: small molecules captured by biotinylated probe aFGF10 – biochemical, small-molecule microarray, fluorescence 635/667, stem cell growth factor project, primary screen (AID 1071).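 Note: score merges 667 nm spot intensity and signal to noise from triplicate slides.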 To be noted: higher = more signal.
For test [5], the target named is Neurogenic locus notch homolog protein 2 (Homo sapiens) (UniProt Q04721). The experiment in a line: small molecules binding Notch2 protein – biochemical, small-molecule microarray, 635 nm fluorescence, stem cell growth factors, primary screen (AID 1073). To be noted: higher = more signal.
Test [6] addresses Pro-neuregulin-1, membrane-bound isoform (Homo sapiens) (UniProt Q02297). The experiment in a line: small molecules binding neuregulin-1 protein – biochemical, small-molecule microarray, fluorescence 635/667, psychiatric disease protein project, primary screen (AID 1075).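 Note: score combines 667 nm spot fluorescence with signal to noise.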 To be noted: NRG1 binding, 635 nm fluorescence, higher = more signal.
Test [7] concerns Neuregulin-1 EGF-like domain. The experiment in a line: small molecules binding NRG1 EGF domain – biochemical, small-molecule microarray, 635 nm fluorescence, primary screen (AID 1081).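 Note: binding of the protein to compounds printed on small-molecule microarray slides.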 To be noted: higher = more signal.
The nature of test [8]: FRG1 expression reporter modulators in myotubes – cell-based, C2C12 myotubes, firefly/Renilla luciferase, luminescence, FRG1 inhibition for FSHD, primary screen (AID 1084). To be noted: FRG1 promoter luciferase, higher = more signal, called active from +8 up or from −8 down.
Test [9] is described as follows: small molecules captured by biotinylated probe aFST – biochemical, small-molecule microarray, fluorescence 635/667, stem cell growth factor project, primary screen (AID 1086).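 Note: score merges 667 nm fluorescence with signal-to-noise of each printed compound spot.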 To be noted: higher = more signal.
Test [10] is described as follows: binders of probe aHhip on microarray, primary screen, stem cell growth factor project, biochemical, small-molecule microarray, fluorescence 635/667 (AID 1087).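 Note: score merges spot fluorescence at 667nm with spot signal to noise ratio.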 To be noted: higher = more signal.
Test [11] relates to PRMT1 (protein arginine N-methyltransferase 1). The experiment in a line: small molecules binding arginine methyltransferase PRMT1 – biochemical, small-molecule microarray, 635 nm fluorescence, primary screen (AID 1088).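 Note: binding of Prmt1 protein to compounds spotted on small-molecule microarray slides.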 To be noted: higher = more signal.
The nature of test [12]: growth effects on S. cerevisiae YJM789 – YJM789 clinical isolate, OD600, 24 h, basal, primary screen (AID 1089).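 Note: growth of clinical yeast isolate S. cerevisiae YJM 789 seeded 1000 cells per well; test concentration not given here.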 To be noted: higher = more signal, called active from +8 up or from −8 down.
Test [13] in a line: S. pombe growth modifiers, basal conditions – strain 972, OD600, 24 h, no modulator, primary screen (AID 1090).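 Note: basal condition with compound alone and no growth modifier present; test concentration not given here.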 To be noted: S. pombe 972 growth, higher = more signal, called active from +8 up or from −8 down.
The nature of test [14]: budding yeast growth modifiers under rapamycin – strain BY4716, OD600, 96 h, primary screen (AID 1091). Note: test concentration not given here. To be noted: S. cerevisiae BY4716 + rapamycin, higher = more signal, called active from +8 up or from −8 down.
Test [15] addresses Torsin-1A-interacting protein 2 (Homo sapiens) (UniProt Q8NFQ8). The experiment in a line: small molecules binding lysate-expressed LULL1 – cell lysate, human LULL1 lysate, 635/667 nm fluorescence, primary screen (AID 1092).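 Note: probe is lysate of COS7 cells overexpressing human LULL1; score merges per-feature 667 nm fluorescence with signal-to-noise.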 To be noted: small-molecule microarray, hLULL1 lysate binding, 635 nm fluorescence; higher = more signal.
Test [16] in a line: optical density change of DRC41 E. coli – strain DRC41, OD650, 24 h, E. coli filamentation project, primary screen (AID 1093).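 Note: MC1000 strain lacking acrAB efflux and sulA so SOS filamentation is blocked; test concentration not given here.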 To be noted: E. coli DRC41 growth, higher = more signal, called active from +8 up or from −8 down.
Test [17] in a line: probe aLefty2 binding to arrayed compounds – biochemical, biotinylated probe, 635/667 nm fluorescence, primary screen (AID 1094).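 Note: score merges spot fluorescence near 667 nm with spot signal-to-noise ratio.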 To be noted: small-molecule microarray, higher = more signal.
Test [18] relates to Noggin (protein binding on small-molecule microarray). In words: small molecules binding Noggin protein – biochemical, 635/667 nm fluorescence, primary screen (AID 1095).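 Note: score merges 667 nm feature fluorescence with signal to noise over triplicate slides.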 To be noted: 635 nm fluorescence, higher = more signal.
Test [19] deals with Neurogenic locus notch homolog protein 3 (Homo sapiens) (UniProt Q9UM47). The experiment in a line: small molecules binding NOTCH3 protein – biochemical, 635/667 nm fluorescence, primary screen (AID 1096). To be noted: small-molecule microarray, 635 nm fluorescence, higher = more signal.
Sequence of Neurogenic locus notch homolog protein 3 (Homo sapiens) (Q9UM47 whole entry, looked up): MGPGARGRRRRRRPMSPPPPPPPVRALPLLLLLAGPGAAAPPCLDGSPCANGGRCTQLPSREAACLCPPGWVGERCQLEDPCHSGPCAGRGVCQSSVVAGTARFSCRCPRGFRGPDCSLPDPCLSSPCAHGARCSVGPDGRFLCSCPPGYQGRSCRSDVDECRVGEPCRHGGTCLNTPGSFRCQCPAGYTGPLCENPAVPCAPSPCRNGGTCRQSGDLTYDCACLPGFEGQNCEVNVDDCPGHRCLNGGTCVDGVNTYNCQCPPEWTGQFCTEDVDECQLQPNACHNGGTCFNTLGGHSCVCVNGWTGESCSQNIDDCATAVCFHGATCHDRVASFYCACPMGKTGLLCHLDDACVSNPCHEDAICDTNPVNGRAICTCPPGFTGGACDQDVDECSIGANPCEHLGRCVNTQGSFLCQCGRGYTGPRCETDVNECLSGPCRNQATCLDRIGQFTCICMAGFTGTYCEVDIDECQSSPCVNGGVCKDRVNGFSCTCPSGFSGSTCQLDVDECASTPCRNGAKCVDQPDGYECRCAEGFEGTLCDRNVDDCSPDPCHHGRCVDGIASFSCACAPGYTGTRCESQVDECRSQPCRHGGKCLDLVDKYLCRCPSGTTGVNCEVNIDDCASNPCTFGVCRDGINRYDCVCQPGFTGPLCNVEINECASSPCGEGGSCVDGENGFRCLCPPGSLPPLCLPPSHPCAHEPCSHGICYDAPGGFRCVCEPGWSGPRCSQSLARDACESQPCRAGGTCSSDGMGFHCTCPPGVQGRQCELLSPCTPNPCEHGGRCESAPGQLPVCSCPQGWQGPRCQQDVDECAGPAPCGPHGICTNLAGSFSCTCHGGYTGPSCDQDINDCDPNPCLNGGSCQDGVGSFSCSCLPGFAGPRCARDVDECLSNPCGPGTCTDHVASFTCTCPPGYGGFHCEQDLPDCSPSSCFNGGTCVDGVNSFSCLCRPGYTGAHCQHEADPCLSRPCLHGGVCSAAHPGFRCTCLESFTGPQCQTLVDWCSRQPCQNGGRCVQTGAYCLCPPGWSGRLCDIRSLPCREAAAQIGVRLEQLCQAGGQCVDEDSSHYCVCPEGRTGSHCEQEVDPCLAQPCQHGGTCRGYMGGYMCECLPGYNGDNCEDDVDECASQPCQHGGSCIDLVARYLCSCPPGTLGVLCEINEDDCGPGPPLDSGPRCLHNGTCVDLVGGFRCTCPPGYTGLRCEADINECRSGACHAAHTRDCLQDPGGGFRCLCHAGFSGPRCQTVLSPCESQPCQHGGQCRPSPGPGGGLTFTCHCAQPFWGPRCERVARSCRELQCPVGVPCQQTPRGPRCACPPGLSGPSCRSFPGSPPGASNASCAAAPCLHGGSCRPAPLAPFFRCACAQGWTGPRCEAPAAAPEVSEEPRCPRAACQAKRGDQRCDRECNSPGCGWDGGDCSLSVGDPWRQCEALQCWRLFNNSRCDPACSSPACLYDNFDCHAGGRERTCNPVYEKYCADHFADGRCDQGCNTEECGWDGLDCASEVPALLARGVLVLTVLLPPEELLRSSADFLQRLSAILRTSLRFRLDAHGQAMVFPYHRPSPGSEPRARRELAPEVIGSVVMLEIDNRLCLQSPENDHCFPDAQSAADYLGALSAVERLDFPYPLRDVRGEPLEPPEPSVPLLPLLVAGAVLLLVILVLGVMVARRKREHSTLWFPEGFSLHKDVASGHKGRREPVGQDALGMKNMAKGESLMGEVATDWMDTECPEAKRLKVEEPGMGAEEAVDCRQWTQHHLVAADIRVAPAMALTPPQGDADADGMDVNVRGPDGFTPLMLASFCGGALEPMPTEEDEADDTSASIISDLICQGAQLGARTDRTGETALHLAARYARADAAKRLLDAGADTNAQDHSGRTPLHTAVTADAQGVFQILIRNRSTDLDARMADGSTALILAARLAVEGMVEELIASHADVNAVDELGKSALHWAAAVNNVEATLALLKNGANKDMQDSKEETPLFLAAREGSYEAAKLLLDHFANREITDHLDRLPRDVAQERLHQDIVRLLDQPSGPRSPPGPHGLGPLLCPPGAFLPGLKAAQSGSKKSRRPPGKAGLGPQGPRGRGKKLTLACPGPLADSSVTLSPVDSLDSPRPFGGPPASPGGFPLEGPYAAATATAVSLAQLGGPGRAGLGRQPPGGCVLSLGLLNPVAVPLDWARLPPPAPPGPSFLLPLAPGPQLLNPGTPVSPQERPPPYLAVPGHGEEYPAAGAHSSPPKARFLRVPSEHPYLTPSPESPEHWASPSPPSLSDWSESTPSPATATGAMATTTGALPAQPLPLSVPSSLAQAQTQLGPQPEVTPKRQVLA
The nature of test [20]: probe aEGFR binding to arrayed compounds – biochemical, biotinylated probe, 635/667 nm fluorescence, primary screen (AID 1097).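 Note: probe is a biotinylated anti-EGFR antibody binding compounds printed on slides; score combines fluorescence near 667 nm and signal to noise of each spot.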 To be noted: small-molecule microarray, higher = more signal.

Sequence of Torsin-1A-interacting protein 2 (Homo sapiens) (Q8NFQ8 whole entry, looked up): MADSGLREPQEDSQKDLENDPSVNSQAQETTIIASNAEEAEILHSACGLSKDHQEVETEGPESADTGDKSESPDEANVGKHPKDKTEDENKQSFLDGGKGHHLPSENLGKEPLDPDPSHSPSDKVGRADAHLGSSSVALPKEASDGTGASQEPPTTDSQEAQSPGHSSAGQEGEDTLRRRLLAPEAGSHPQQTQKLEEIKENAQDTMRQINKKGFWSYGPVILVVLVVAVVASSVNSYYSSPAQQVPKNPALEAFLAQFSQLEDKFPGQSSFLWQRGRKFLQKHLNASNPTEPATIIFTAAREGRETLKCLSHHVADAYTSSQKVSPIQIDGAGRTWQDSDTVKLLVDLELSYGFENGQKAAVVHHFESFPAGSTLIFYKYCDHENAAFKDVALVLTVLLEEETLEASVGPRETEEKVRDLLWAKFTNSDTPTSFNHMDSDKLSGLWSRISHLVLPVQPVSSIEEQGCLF
Sequence of Pro-neuregulin-1, membrane-bound isoform (Homo sapiens) (Q02297 whole entry, looked up, the tested form may be a part, canonical isoform): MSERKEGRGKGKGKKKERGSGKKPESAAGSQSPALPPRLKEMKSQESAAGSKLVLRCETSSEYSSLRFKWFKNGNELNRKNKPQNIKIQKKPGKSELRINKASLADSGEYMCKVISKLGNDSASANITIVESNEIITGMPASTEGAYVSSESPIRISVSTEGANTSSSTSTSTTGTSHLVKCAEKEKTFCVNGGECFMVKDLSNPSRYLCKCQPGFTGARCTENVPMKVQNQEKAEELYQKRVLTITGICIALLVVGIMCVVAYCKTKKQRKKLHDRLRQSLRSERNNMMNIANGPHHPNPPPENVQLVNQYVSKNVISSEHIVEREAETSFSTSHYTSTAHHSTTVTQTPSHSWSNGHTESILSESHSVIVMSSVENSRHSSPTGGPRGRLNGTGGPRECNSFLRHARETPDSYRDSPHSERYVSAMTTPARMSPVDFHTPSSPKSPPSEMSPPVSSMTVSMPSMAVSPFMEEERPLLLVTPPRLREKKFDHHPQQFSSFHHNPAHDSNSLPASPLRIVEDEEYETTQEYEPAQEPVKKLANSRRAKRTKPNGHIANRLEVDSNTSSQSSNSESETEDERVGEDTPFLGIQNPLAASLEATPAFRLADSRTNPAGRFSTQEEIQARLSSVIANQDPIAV

Regarding `COCCOC(=O)N1C(=O)[C@@]2(c3cc(C#CCC(C(=O)OC)C(=O)OC)ccc31)[C@H](C(N)=O)[C@H]1C(=O)O[C@H](c3ccccc3)[C@H](c3ccccc3)N1[C@@H]2c1ccc(OCCO)cc1`, the composite z-score in [1] was -0.231; in test [2] it was 0.787; in test [3], 0.0001; in [4], 0.906; in test [5], 1.34; in test [6] it was 1.19. The composite z-score in test [7] is 1.23; in [9], 0.111; in test [10], -0.249; in test [11], 1.53; in test [15], 2.77; in [17], 0.0139. The composite z-score in [18] is 0.813; in test [19], 1.08; in test [20], -0.0245. Further, the z-score in test [8] is 0.789 (inactive); in [12], 2.23 (inactive); in [13], 2.01 (inactive); in test [14] it was 6.44 (inactive); in test [16] it was -0.55 (inactive).
For `C=C(/C(=C/C[C@@H](OC(C)=O)c1ccccc1OCCO)c1cc(C(=O)OC)ccc1OC)C(C)C`, the composite z-score in test [1] was -0.101; in test [2] it was 0.179; in [3] it was -0.049; in test [4] it was 0.643; in test [5] it was 0.632; in [6], 0.685. The composite z-score in [7] was 0.5; in test [9], -0.145; in test [10] it was -0.312; in test [11], 0.551; in [15], 0.231; in [17], -0.119. For the same compound, the composite z-score was 0.235 in test [18], -0.163 in test [19] and 0.198 in [20]. Also, the z-score in test [8] is 0.178 (inactive); in test [12], 0.343 (inactive); in test [13], -0.377 (inactive); in test [14], -0.729 (inactive); in [16] it was 0.505 (inactive).
On to `C=CCN1C(=O)[C@]2(O[C@H](CCn3cc([C@H](O)c4ccccc4)nn3)[C@@H]([Si](C)(C)c3ccc(OC)cc3)[C@@H]2C)c2cc(N3C(=O)c4cccc5cccc3c45)ccc21`, for which the composite z-score in test [1] is -0.144; in test [2], -0.111; in test [3] it was -0.085; in test [4], 0.73; in [5] it was -0.0893; in test [6], 1.07. Also, the composite z-score in test [7] was 0.76; in test [9] it was -0.516; in test [10], -0.256; in test [11], 0.755; in test [15], 0.6; in [17], -0.217. Further, the composite z-score in [18] was 0.624; in test [19], 0.232; in test [20], -0.28. The z-score is -1.84 (inactive) in test [8]; -0.055 (inactive) in test [12]; 1.06 (inactive) in test [13]; 1.21 (inactive) in test [14]; 0.374 (inactive) in test [16].
`CCOC(=O)C[C@H]1[C@H](OC(=O)c2ccc(-c3ccccc3)cc2)[C@@H](NC(=O)c2ccc3ccccc3c2)c2cc(OCCCO)ccc2N1C(=O)c1ccccc1`: the composite z-score is -0.211 in test [1]; -0.0761 in test [2]; -0.0692 in [3]; 0.557 in test [4]; 0.736 in test [5]; -0.0077 in [6]. Also, the composite z-score in test [7] is 0.627; in [9], 0.412; in [10] it was -0.0115; in test [11], 0.712; in test [15], 1.69; in [17], -0.141. Further, the results for the composite z-score in [18], in test [19] and in [20] were 0.382, 0.842 and 0.0914, respectively. The z-score is -0.182 (inactive) in [8]; 0.806 (inactive) in test [12]; 1.17 (inactive) in test [13]; 1.26 (inactive) in test [14]; -1.1 (inactive) in [16].
As for `C=CC(CO)NC(=O)OCC1c2ccccc2-c2ccccc21` (stereo not given), the composite z-score in [1] was -0.165; in test [2], 0.96; in test [3], -0.178; in test [4], 0.282; in test [5], 0.342; in test [6] it was 0.147. Further, the composite z-score was 0.256 in test [7]; 0.0613 in test [9]; -0.217 in test [10]; -0.341 in [11]; -0.652 in test [15]; -0.145 in [17]. For the same compound, the composite z-score in test [18] is 0.497; in [19], 0.493; in [20] it was -0.0192. Moreover, the z-score in test [8] is -0.113 (inactive); in test [12], -1.2 (inactive); in test [13], -0.0715 (inactive); in test [14] it was -0.29 (inactive); in test [16], -0.77 (inactive).
